# Bioassay records as filed in PubChem BioAssay.
# Hits are enriched below; roughly 4.2% of the tested compounds scored in any of these assays.
# CCHF vOTU inh: CCHFV vOTU protease inhibition | 370,000 tested, 0.55% active | Pep-AMC fluorescence | inhibition, % at 11.5 µM; in the data active = inhibition above about 30%; also: 0% = vehicle wells with enzyme and 100% = no enzyme wells
# RecA intein inh: inhibitors of M. tuberculosis RecA intein splicing; cell-free RecA intein splicing, fluorescence; 290,000 tested, 0.75% active; inhibition, % (test concentration not listed); P9WHJ3; in the data active = inhibition above about 30%;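 also: 0% = vehicle wells and 100% = reference inhibitor control wells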
# Target sequence (P9WHJ3 whole entry, looked up): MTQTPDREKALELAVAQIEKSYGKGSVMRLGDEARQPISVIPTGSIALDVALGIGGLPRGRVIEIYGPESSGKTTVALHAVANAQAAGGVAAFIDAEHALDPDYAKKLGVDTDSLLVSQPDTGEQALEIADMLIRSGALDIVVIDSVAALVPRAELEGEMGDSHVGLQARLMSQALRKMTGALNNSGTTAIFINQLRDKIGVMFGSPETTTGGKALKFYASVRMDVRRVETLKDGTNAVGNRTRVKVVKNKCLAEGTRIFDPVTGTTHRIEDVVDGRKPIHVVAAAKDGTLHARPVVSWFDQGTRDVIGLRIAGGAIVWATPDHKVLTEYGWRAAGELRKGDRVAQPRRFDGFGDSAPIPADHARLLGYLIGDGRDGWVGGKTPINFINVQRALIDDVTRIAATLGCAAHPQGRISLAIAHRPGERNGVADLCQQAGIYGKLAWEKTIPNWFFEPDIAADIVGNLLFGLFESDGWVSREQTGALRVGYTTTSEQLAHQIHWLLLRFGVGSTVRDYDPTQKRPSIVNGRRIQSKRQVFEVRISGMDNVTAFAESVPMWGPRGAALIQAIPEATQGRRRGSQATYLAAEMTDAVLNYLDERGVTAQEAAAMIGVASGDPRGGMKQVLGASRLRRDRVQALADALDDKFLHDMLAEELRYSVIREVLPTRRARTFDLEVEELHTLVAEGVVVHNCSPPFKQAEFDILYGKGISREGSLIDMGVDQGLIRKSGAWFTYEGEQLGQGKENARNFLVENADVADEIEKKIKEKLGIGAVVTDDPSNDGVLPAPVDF
# Mtb bLac sens: beta-lactam sensitization of Mtb H37Rv. M. tuberculosis H37Rv growth with meropenem, percent inhibition. inhibition, % at 25 µM. 330,000 tested, 0.27% active; call rule not given here;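 also: growth measured after seven days incubation then overnight dye step; 0% = bacteria only wells and 100% = bacteria with antibiotic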
# GDH-TPI counter-1: GDH-TPI coupled enzyme inhibition counter-screen | 360,000 tested, 1.2% active | GDH-TPI coupled enzyme counterscreen, NADH absorbance | inhibition, % at 4.8 µM | AID 588335; in the data active = inhibition above about 30%;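 also: 0% = DMSO wells and 100% = wells lacking the enzyme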
# Mtb FBA inh: Mtb fructose-bisphosphate aldolase inhibition; P9WQA3; purified M. tuberculosis FBA, fluorescence read-out; inhibition, % at 1 µM; 360,000 tested, 2.3% active;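 also: 0% = vehicle and 100% = reference inhibitor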
# Mtb FBA confirm: Mtb FBA inhibition, confirmed; shares compounds with Mtb FBA inh; purified M. tuberculosis FBA, fluorescence read-out; inhibition, % at 1 µM; 5,600 tested, 78% active;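 also: 0% = vehicle wells and 100% = reference inhibitor wells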
# GDH-TPI counter-2: counter-screen for M. tuberculosis FBA inhibitors: GDH-TPI coupled enzyme inhibition. shares compounds with Mtb FBA inh. GDH-TPI coupled enzyme counterscreen, fluorescence. inhibition, % at 1 µM. 5,600 tested, 81% active; in the data active = inhibition above about 10%
# Numbers without * were called inactive; x = no result given; + = active, no number. Rule as the data show it, unless noted: active = inhibition above about 27%; inactive = the rest.
SMILES,CCHF vOTU inh,RecA intein inh,Mtb bLac sens,GDH-TPI counter-1,Mtb FBA inh,Mtb FBA confirm,GDH-TPI counter-2
O=c1c2cc3cc(Cl)ccc3nc2ncn1Cc1ccc(Oc2ccccc2)cc1,-4,x,x,x,x,x,x
COc1ccccc1C1C2=C(CCCC2=O)N(CC(=O)O)C2=C1C(=O)CCC2,-49,-499,8,5,40*,-2,-2
COc1ccc(C(CC(=O)O)c2cc(OC)c(OC)c(OC)c2)cc1OC (stereo unspecified),-1,x,x,1,-1,x,x
Cc1ccc(N2CCN(/N=C\c3cccnc3)CC2)cc1,2,x,x,x,x,x,x
COCCNC(=O)C1(C)Cc2c(-c3ccc(N(C)C)cc3)ccnc2O1 (stereo unspecified),-23,x,x,15,32*,128*,104*
Cc1cc(OCC(=O)NCc2ccncc2)c2c(C)cc(=O)oc2c1,-8,-1,-3,17,79*,40*,39*
COc1cccc(-c2cnc3c(NC=O)cc(-c4cccc(C(=O)N(C)C)c4)cn23)c1,7,x,x,12,3,x,x
CCOc1ccc2[nH]c(C(=O)N/N=C/c3ccccc3OC)cc2c1,13,-5,5,22,6,x,x
CC(=O)Oc1ccc(-c2cc3c(OC(C)=O)cc(OC(C)=O)cc3oc2=O)cc1,-167,-424,-5,8,92*,171*,195*
CCc1ccn2cc(-c3ccc4c(c3)OCO4)nc2c1,-47,4,0,13,91*,65*,43*
C[C@H]1C(c2ccccc2F)O[C@]2(C[C@H](O)c3c(ccc4ccccc34)O2)C[C@@H]1O (stereo partly specified),4,x,x,x,x,x,x
CCOC(=O)c1sc2nc(C)nc(NCc3cccnc3)c2c1C,-35,1,-1,0,44*,108*,88*
COc1ccc2ccccc2c1/C=N/n1cnnc1,10,-1,-4,10,1,x,x
CN(Cc1ccc(F)cc1)C(=O)CNC(=O)c1cccs1,16,x,2,4,64*,1,-5
Cn1c(=O)cc(C(=O)N/N=C/c2ccc(Cl)cc2)[nH]c1=O,-4,14,-9,16,-1,x,x
O=C1N(CCCO)CCC12CCC(c1ccccc1)CC2 (stereo unspecified),-5,x,x,x,x,x,x
COC(=O)c1cc(COc2ccc3ccc(=O)oc3c2)c(C)o1,-17,-4,3,19,36*,8,1
COc1cccc(CNC(=O)c2cc(C3CC3)nc3c2cnn3C(C)C)c1,15,x,10,4,10,x,x
COc1ccc(NC(C)=O)cc1S(=O)(=O)N(C)Cc1c(C)nn(-c2ccccc2)c1C,-3,x,-5,-2,3,x,x
O=C(NN1C(=O)c2ccccc2NC1c1ccccn1)c1ccc(Br)cc1 (stereo unspecified),-6,0,-11,2,-2,x,x
COC(=O)c1ccc(C(=O)OC)c(=O)[nH]1,-29,10,5,7,62*,3,0
CCOC(=O)[C@]12CCCC=C1N(Cc1ccco1)C(=O)[C@H](CC(=O)NCc1cccs1)C2,7,x,x,x,x,x,x
c1ccc(-c2ccc3c(n2)CCCN3Cc2ccccn2)cc1,-35,x,x,x,x,x,x
CC(C)CCNC(=O)[C@@H](Cc1ccccc1)NC(=O)[C@H]1O[C@@H](n2ccc(=O)[nH]c2=O)[C@H](O)[C@@H]1O,-8,x,x,x,x,x,x
Cc1nnc2sc(-c3ccc(-c4ccc(Cl)c(C(F)(F)F)c4)o3)nn12,0,2,5,15,76*,130*,115*
SMILES,CCHF vOTU inh,RecA intein inh,Mtb bLac sens,GDH-TPI counter-1,Mtb FBA inh,Mtb FBA confirm,GDH-TPI counter-2
Cc1cc(C)n2cc(CSc3nnnn3C)nc2n1,-13,-1,-5,6,28*,+,187*
CN(C)c1ccc(C=NNc2ccccn2)c(Cl)c1,5,x,x,12,11,x,x
COCCCNC(=S)NCCCNc1nc2cc(C)cc(C)c2cc1C#N,-15,-9,48,0,47*,6,-7
CCOC(=O)c1sc(C)c2c1NC1(CCCCC1)NC2=O,-27,0,x,3,32*,110*,104*
COc1ccc(N(CC(=O)Nc2cc(OC)c(OC)cc2C(=O)O)S(=O)(=O)c2c(C)noc2C)cc1,22,-2,-1,-8,5,x,x
CC1CCC2(CC1)NC(=O)N(CC(=O)Nc1ccccc1-c1ccccc1)C2=O (stereo unspecified),13,-1,2,1,55*,10,-4
C[C@H](O)[C@@H]1C(=O)N2CCc3c([nH]c4cccc(-c5ccccc5)c34)[C@@H]2C[C@@H]1N(C)C(=O)C1CCCCC1,4,x,x,x,x,x,x
Cc1ccc2[nH]c(-c3cccc(N)c3)cc2c1,2,2,11,9,43*,152*,128*
CC(=O)Nc1ccc(NC(=O)c2c(-c3ccccc3Cl)noc2C)cc1,-1,2,1,-7,0,x,x
Cc1nn2cc(-c3ccccc3)nc2[nH]c1=O,-26,-145,-12,21,37*,79*,81*
CCSc1nnc(-c2ccc(S(=O)(=O)N3CCCC3)cc2)n1C,-14,-2,3,3,33*,-2,-8
COc1ccc(C2CC(c3ccncc3)=NN2c2ccc(S(N)(=O)=O)cc2)cc1 (stereo unspecified),-191,x,x,11,68*,109*,88*
COc1ccc(C2C3=C(CCCC3=O)Nc3n[nH]c(C)c32)cc1OC (stereo unspecified),-1,1,-5,8,-1,x,x
O=C(N/N=C/c1ccc(O)c(O)c1)c1ccc(-n2cnnn2)cc1,8,x,-1,25,52*,52*,52*
C=CCNC(=O)NC[C@@]1(C(=O)OC)CC(=O)N(C)[C@@H]1c1ccccc1,-3,x,x,x,x,x,x
COc1ccc(CNC(=O)Nc2cccc(C(F)(F)F)c2)cc1OC,-9,2,-10,4,2,x,x
Nc1ccc2nc(-c3cccnc3)[nH]c2c1,11,-1,1,21,4,x,x
CC(=O)Nc1cc2c(ccc3ccccc32)oc1=O,-136,-4,-8,11,105*,69*,63*
O=c1c(-c2ccccc2)c(O)c2ccccc2n1-c1ccccc1,15,-2,0,19,32*,87*,73*
COc1cc2c(cc1OC)CN(Cc1ccc(F)cc1)CC2,-77,-50,0,1,43*,64*,45*
Nc1c(C(=O)Nc2ccccc2)sc2nc(N3CCOCC3)c3c(c12)CCCC3,4,x,x,22,51*,158*,160*
COc1ccc(C2C3=C(CC(C)(C)CC3=O)N(CC(=O)O)C3=C2C(=O)CC(C)(C)C3)cc1OC,-4,0,-3,14,-2,x,x
COc1cccc(/C=N/NC(=O)C(=O)N/N=C/c2cccc(OC)c2OC)c1OC,-13,0,5,19,0,x,x
CC(=O)Nc1c(-c2ccc(C(F)(F)F)cc2)nc2ncccn12,-34,x,x,x,x,x,x
